Data on 55 molecules can be found in publication PMC12670160, “A drug-repurposing screen of FDA- and EMA-approved drugs identifies two NF-κB inhibitors active against eumycetoma” (Journal of Antimicrobial Chemotherapy, 2025).

The subject of this assay is M. mycetomatis strain mm55. Conditions: primary screen, metabolic activity vs growth control, 96 h, 2 µM, inhibitor.
[1] abbreviates: Madurella mycetomatis metabolic activity at 2µM (%).

Counter-ions that a name gives are not always drawn. Like-named read-outs stand apart in the source and are kept apart here. Out of some 5,300 compounds screened, about 130 (2.5%) showed an effect of 50% or more. Only a selection was taken, and strong results are over-represented in it overall.

As to `CN(C)[C@@H]1C(=O)C(C(N)=O)C(=O)[C@@]2(O)C(=O)C3C(=O)c4c(O)cccc4[C@@](C)(O)[C@H]3C[C@@H]12` (stereo partly shown) [ONC0000563, tetracycline hydrochloride], the “% viability” value was found to be 113.1%.

On to `CC[C@@]1(O)C(=O)OCc2c1cc1n(c2=O)Cc2cc3c(N)cccc3nc2-1` [ONC0005467, 9aminocamptothecin], for which the “% viability” value is 102.4%. The same measure, in the same setting: as for `C[C@H]1CC2C([C@@H](O)C[C@@]3(C)C2CC[C@]3(O)C(=O)COC(=O)CCC(=O)O)[C@@]2(C)C=CC(=O)C=C12` (stereo partly shown) [ONC0003156, methylprednisolone sodium succinate], the figure is 82.41%; as for `O=C1c2ccccc2-n2c1nc1ccccc1c2=O` [ONC0003517, tryptanthrin], 43.27%. For the molecule `O=C(O)Cc1ccc(-c2ccccc2)cc1` [ONC0005558, felbinac], the “% viability” value was 137.1%.

`Fc1cc(F)c2c(c1)[C@H]1C=CC[C@H]1C(c1cccnc1)N2` (mixture of isomers) [ONC0005186, golgicide a]: the “% viability” value is reported as 78.39%. On to `CS(=O)(=O)c1ccc(C2=C(c3ccccc3)C(=O)OC2)cc1` [ONC0001095, rofecoxib], for which the “% viability” value was 82.56%.

In the case of `C[C@@H]1NC(C)(C)CO[C@@]1(O)c1cccc(Cl)c1` [ONC0001157, radafaxine hydrochloride], the “% viability” value is recorded as 85.48%. The same measure, in the same setting: the value for `CN1C(C(=O)Nc2ccccn2)C(=O)c2sccc2S1(=O)=O` (stereo not shown) [ONC0002886, tenoxicam] was 126.3%; that for `N#C/C(=C1/SC[C@@H](c2ccc(Cl)cc2Cl)S1)n1ccnc1` [Luliconazole] was 0.7126%; that for `O=C1c2cccnc2OC[C@@H]2CCCN12` [ONC0001148, org26576] was 83.51%. The same measure, in the same setting: as for `O=C(c1ccc(Cl)cc1)N(Cc1ccccc1)C1CCCCC1` [ONC0001245, fpszm1], the figure is 58.23%; as for `O=C(O)Cc1ccc(OCc2ccccc2)c(Cl)c1` [ONC0002166, benzofenac], 78.33%. The same measure, in the same setting: the value for `Clc1ccc(COC(Cn2ccnc2)c2ccc(Cl)cc2Cl)cc1` (stereo not shown) [ONC0000666, econazole nitrate] was 102.4%. `N=C(N)/N=C(\N)N1CCOCC1` [ONC0005372, moroxydine hydrochloride]: the “% viability” value worked out at 114.7%. With `CNC(=O)c1ccc2c(c1)S(=O)(=O)c1ccccc1C2=O` [ONC0002375, bw616u], the “% viability” value came out at 76.21%. Take `C[C@H](Nc1ncnc2[nH]cnc12)c1cc2cccc(Cl)c2c(=O)n1-c1ccccc1` [ONC0004561, duvelisib ipi145 ink1197]: the “% viability” value is given as 69.33%. Same read-out and setting: the value for `CCCCCCCCCCCCCCCC(=O)OC[C@H](O)[C@H]1OC(=O)C(=O)C1O` (stereo partly shown) [ONC0004072, ascorbyl palmitate] was 135.5%; that for `CC(=O)OCC1=C(C(=O)O)N2C(=O)[C@@H](NC(=O)CSC(=NC(C)C)NC(C)C)[C@H]2SC1` [ONC0003427, cefathiamidine] was 77.15%. `O=C(Nc1nc(-c2cc(Cl)cs2)c(N2CCN(C3CCCCC3)CC2)s1)c1cnc(N2CCC(C(=O)O)CC2)c(Cl)c1` [ONC0002265, avatrombopag]: the “% viability” value is recorded as 50.97%. As for `Cc1cc(C(=O)Nc2nc3cccc(Cl)c3n2[C@@H]2CCCCN(C(=O)/C=C/CN(C)C)C2)ccn1` [ONC0001107, nazartinib], the “% viability” value is 39.34%. Still for that read-out and setting: as for `Clc1ccc(CCC(Cn2ccnc2)Sc2c(Cl)cccc2Cl)cc1` (stereo not shown) [ONC0005620, butoconazole], the figure is 76.6%. In the case of `CSCC[C@H](N)C(=O)O` [ONC0005517, lmethionine], the “% viability” value under setting [1] is 102.8%.

Regarding `CC(C)C[C@H](NC(=O)CN(C)C(=O)[C@H](Cc1ccccc1)NC(=O)[C@H](Cc1ccccc1)NC(=O)[C@H](CCC(N)=O)NC(=O)[C@H](CCC(N)=O)NC(=O)[C@@H]1CCCN1C(=O)[C@H](CCCCN)NC(=O)[C@@H]1CCCN1C(=O)[C@@H](N)CCCNC(=N)N)C(=O)N[C@@H](CCS(C)(=O)=O)C(N)=O` [ONC0003648, sar9meto211substance p], the “% viability” value is reported as 64.96%. As to `O=C(O[C@@H]1C[C@@H]2C[C@@H]3C[C@H](C1)N2CC3=O)c1c[nH]c2ccccc12` [ONC0005492, dolasetron], the “% viability” value is 77.8%. The same measure, in the same setting: the value for `CC(C)Oc1cccc(CC(=O)N2CCC[C@](CC[N+]34CCC(c5ccccc5)(CC3)CC4)(c3ccc(Cl)c(Cl)c3)C2)c1` [ONC0001589, sr140333] was 65.88%. Consider `Clc1ccc(C(Cn2ccnc2)OCc2ccsc2Cl)c(Cl)c1` (stereo not shown) [Tioconazole], for which the “% viability” value is reported as 3.335%. The same measure, in the same setting: as for `Clc1ccc(COC(Cn2ccnc2)c2ccc(Cl)cc2Cl)c(Cl)c1` (stereo not shown) [Miconazole nitrate], the figure is 2.05%; as for `Clc1ccccc1C(c1ccccc1)(c1ccccc1)n1ccnc1` [Clotrimazole], 2.944%; as for `Cc1nc2ccc(CN(C)c3ccc(C(=O)N[C@@H](CCC(=O)O)C(=O)O)s3)cc2c(=O)[nH]1` [ONC0004884, raltitrexed tomudex], 134.6%. Still for that read-out and setting: as for `COc1ccccc1OCC(O)CNC(C)C` (stereo not drawn) [ONC0003655, moprolol], the figure is 69.09%.

As for `O=C(CCCS)NC1CCN(C(=O)COc2ccc(Cl)cc2Cl)CC1` [ONC0005166, krasg12c inhibitor 6], the “% viability” value is on record as 98.75%.

In the case of `C[n+]1cccc(C(=O)O)c1` [ONC0003448, trigonellinehcl], the “% viability” value turned out to be 47.48%.

`N[C@H](Cc1ccccc1)C(=O)O` [ONC0002457, dphenylalanine]: the “% viability” value is 101.3%. The same measure, in the same setting: the value for `CC/C(=C(/CC)c1ccc(O)cc1)c1ccc(O)cc1` [ONC0003197, diethylstilbestrol] was 93.2%. `C/C=C/C1=C(C(=O)O)N2C(=O)[C@@H](NC(=O)[C@H](N)c3ccc(O)cc3)[C@H]2SC1` [ONC0004213, cefprozil]: the “% viability” value was found to be 75.17%. As to `CCOC(=O)c1ccc(NC2CCCCC2)c(N)c1` [ONC0000320, ferrostatin1], the “% viability” value worked out at 39.11%. As for `CC1(C)[C@@H]2C[C@@H](O)[C@@](C)(O)[C@H]1C2` [ONC0002949, 266trimethylbicyclo311heptane23diol], the “% viability” value is 64.26%. On the same count and under the same terms, the value for `NC(=O)C[C@H](N)C(=O)O` [ONC0002130, lasparagine] was 76.47%. Take `N[C@H](Cc1cc(I)c(Oc2ccc(O)c(I)c2)c(I)c1)C(=O)O` [ONC0003830, liothyronine]: the “% viability” value is 90.31%.

`CO[C@H]1CC[C@H](N2C(=O)CNc3ncc(-c4ccc(C(C)(C)O)nc4)nc32)CC1` [ONC0001106, cc223]: the “% viability” value was 54.41%. The same measure, in the same setting: as for `N=C(N)c1cc2ccc(OC(=O)c3cccs3)cc2s1` [ONC0004238, bcx 1470 methanesulfonate], the figure is 62.8%; as for `C/C(O)=C(\C#N)C(=O)Nc1ccc(C(F)(F)F)cc1` [ONC0000878, teriflunomide], 64.9%. Still for that read-out and setting: as for `Cn1c(Nc2ccc(C(F)(F)F)cc2)nc2cc(Oc3ccnc(-c4ncc(C(F)(F)F)[nH]4)c3)ccc21` [ONC0005005, raf265 chir265], the figure is 41.37%; as for `NC(Cc1ccc(O)cc1)C(=O)O` (stereo not shown) [ONC0003385, dltyrosine], 63.01%. As to `c1ccc2c(Cc3c[nH]c4ccccc34)c[nH]c2c1` [ONC0003447, diindolylmethane], the “% viability” value was 68.22%. On the same count and under the same terms, the value for `CN1C/C=C/CCOc2cccc(c2)-c2ccnc(n2)Nc2cccc(c2)C1` [ONC0001026, sb1317] was 86.64%. Turning to `COc1ccc(-c2cnc3c(-c4cccc5ncccc45)cnn3c2)cc1` [ONC0002277, chr6494], the “% viability” value under setting [1] amounted to 84.04%.

`CC(C)(C)c1ccc(-c2nc3c(N4CCN(Cc5ccc6nccnc6c5)CC4)cccc3[nH]2)cc1` [ONC0001828, way207024]: the “% viability” value was 97.56%. Consider `Cc1cc(NC(=O)C2C(=O)c3ccccc3S(=O)(=O)N2C)no1` (stereo not shown) [ONC0002885, isoxicam], for which the “% viability” value is on record as 123.7%.

Regarding `O[C@H]([C@H](O)[C@@H]1CO1)[C@H]1CO1` [ONC0001201, val083], the “% viability” value turned out to be 107%. As to `[N-]=[N+]=N[C@]1(CO)O[C@@H](n2ccc(N)nc2=O)[C@@H](O)[C@@H]1O` [ONC0000950, ro9187], the “% viability” value stood at 66.7%. On the same count and under the same terms, as for `CC(C)[C@@H]1CC[C@@H](C)C[C@@H]1P(=O)(c1ccccc1)c1ccccc1` [ONC0003951, dpo1], the figure is 47.19%; as for `CCOC(=O)NNc1ccc(N(CC)CC(C)O)nn1` (stereo not drawn) [ONC0001944, cadralazine], 72.29%; as for `CC(Nc1ncnc2nc[nH]c12)c1cc2ccc(F)cc2nc1-c1ccccn1` (stereo not drawn) [ONC0004426, amg319], 156.7%.
